Holding throughout (design): species or system human, MV4-11 + K-562 + COLO205 + SK-N-BE2 + OVCAR-8
One experiment deals with CDK17. The conditions noted are these: read-out: apparent Kd, n = 1.
The subject of the next experiment is RPS6KA4. The conditions noted are these: read-out: apparent Kd, n = 1.
The next experiment relates to STK3. Conditions: read-out: apparent Kd, n = 1.
In a further experiment the test system is TNIK. Conditions: read-out: apparent Kd, n = 1.
For a further experiment, the system named is RIOK2. Conditions: read-out: apparent Kd, n = 1.
In another experiment the test system is CSNK1A1. The conditions noted are these: read-out: apparent Kd, compound concentrations: 100 nM and 1000 nM (sheet 'Samples'), n = 1.
The test system of a further experiment is HCK. Conditions: read-out: apparent Kd; compound concentrations: 100 nM and 1000 nM (sheet 'Samples'), CATDS: 4.52340510871738E-2; n = 1.
The next experiment has as its system SRC. Conditions: read-out: apparent Kd; compound concentrations: 100 nM and 1000 nM (sheet 'Samples'), CATDS: 5.0295032408805701E-2; n = 1.
A further experiment concerns STK16. Conditions: read-out: apparent Kd, n = 1.
The test system of a further experiment is CSNK1E. Conditions: read-out: apparent Kd, n = 1.
A further experiment concerns MAPK8. The conditions noted are these: read-out: apparent Kd, n = 1.
The next experiment has as its system PHKG2. The conditions noted are these: read-out: apparent Kd; compound concentrations:100 nM and 1000 nM (sheet 'Samples'); n = 1.
For a further experiment, the system named is BUB1. The conditions noted are these: read-out: apparent Kd; compound concentrations:100 nM and 1000 nM (sheet 'Samples'); n = 1.
The next experiment relates to PRKX. Conditions: read-out: apparent Kd, n = 1.
The subject of a further experiment is ROCK2. Conditions: read-out: apparent Kd, n = 1.
The next experiment concerns PRKAA2. The conditions noted are these: read-out: apparent Kd; compound concentrations: 100 nM and 1000 nM (sheet 'Samples'), CATDS: 2.2132106558792702E-2; n = 1.
The mark [1] stands for this setting: compound concentrations:100 nM and 1000 nM (sheet 'Samples').

Results on 24 compounds are retold here after paper PMC11062922 (Nature Chemical Biology, 2023).

Structures are written as SMILES. Read-outs that look alike come from different tables or passages of the source.

For the compound `NS(=O)(=O)c1ccc(N/C=C2\C(=O)Nc3ccc4ncsc4c32)cc1` [GW297361X], the potency estimated from few doses is 1.41 µM in the experiment on CDK17 (compound concentrations: 100 nM and 1000 nM (sheet 'Samples'), CATDS: 3.2920302363338198E-2); 1.15 µM with RPS6KA4 (compound concentrations: 100 nM and 1000 nM (sheet 'Samples'), CATDS: 3.5375158245813998E-2); 0.558 µM with STK3 (compound concentrations: 100 nM and 1000 nM (sheet 'Samples'), CATDS: 4.8533419751013301E-2); 1.05 µM in the experiment on TNIK (compound concentrations: 100 nM and 1000 nM (sheet 'Samples'), CATDS: 3.6664419763171099E-2).

With `CNc1nccc(-c2ccc3c(N)n[nH]c3c2)n1` [GSK2206003A], in the experiment on RIOK2 (compound concentrations: 100 nM and 1000 nM (sheet 'Samples'), CATDS: 5.2095061468969701E-2), the potency estimated from few doses is 1.36 µM.

For the compound `NS(=O)(=O)c1ccc(N/N=C2\C(=O)Nc3ccc(-c4cnco4)cc32)cc1` [GW276655_KCGS], the potency estimated from few doses in the experiment with TNIK (setting [1]) was 1.94 µM.

On to `COc1ccc(Nc2nccc(NCCNC(=O)Nc3cc(C)ccc3C)n2)cc1` [GSK1379899A], for which the potency estimated from few doses is 2.32 µM in the experiment on CSNK1A1 (CATDS: 3.9039606822866203E-2), 1.5 µM in the experiment on HCK and 1.15 µM in the experiment on SRC.

Consider `CNCC1CCn2c(c(C3=C(c4cn(C)c5ccccc45)C(=O)NC3=O)c3ccccc32)C1` (stereo not drawn) [RO0318676-000], for which the potency estimated from few doses with CDK17 (compound concentrations: 100 nM and 1000 nM (sheet 'Samples'), CATDS: 2.8092729884281801E-2) is 1.74 µM.

Consider `Cl.Nc1nc(-c2ccc3c(c2)C(=Cc2cc(Br)c(O)c(Br)c2)C(=O)N3)cs1` [GW407323A], for which the potency estimated from few doses in the experiment on CDK17 (compound concentrations: 100 nM and 1000 nM (sheet 'Samples'), CATDS: 2.78233460707746E-2) was 2.03 µM; with TNIK (compound concentrations: 100 nM and 1000 nM (sheet 'Samples'), CATDS: 0.10928508706444801), 0.0586 µM.

Turning to `CC(C)N1CC(=O)N(C)c2cnc(Nc3cccc(S(=O)(=O)CCN4CCOCC4)c3)nc21` [BI00009348], in the experiment on STK16 (compound concentrations: 100 nM and 1000 nM (sheet 'Samples'), CATDS: 5.8221493759355002E-2), the potency estimated from few doses was 1.18 µM.

Consider `COc1cccc(C2=C(c3c(C)n(C)c4ccccc34)C(=O)NC2=O)c1` [RO3300167-000], for which the potency estimated from few doses in the experiment with STK3 (compound concentrations: 100 nM and 1000 nM (sheet 'Samples'), CATDS: 0.106754068539186) is 0.824 µM.

For `Nc1nc(-c2ccc3c(N)n[nH]c3c2)cc(N2CCCC(NC(=O)c3ccccc3)C2)n1` (stereo not drawn) [GSK2286775B], the potency estimated from few doses in the experiment with RIOK2 (setting [1]) was 1.86 µM.

With `NS(=O)(=O)c1ccc(NC=C2C(=O)Nc3ccc4ncsc4c32)cc1` [GW589933X], the potency estimated from few doses was 0.479 µM in the experiment with CDK17 (compound concentrations: 100 nM and 1000 nM (sheet 'Samples'), CATDS: 2.5834512792532401E-2); 1.5 µM in the experiment with CSNK1E (compound concentrations: 100 nM and 1000 nM (sheet 'Samples'), CATDS: 1.7679596648165999E-2); 0.479 µM in the experiment with RPS6KA4 (compound concentrations: 100 nM and 1000 nM (sheet 'Samples'), CATDS: 2.5851222500782998E-2); 0.295 µM with STK3 (compound concentrations: 100 nM and 1000 nM (sheet 'Samples'), CATDS: 3.1819272048607197E-2); 0.0892 µM in the experiment with TNIK (compound concentrations: 100 nM and 1000 nM (sheet 'Samples'), CATDS: 5.8590994029209698E-2).

For `COc1cc2ncn(-c3cc(OCc4ccccc4S(C)(=O)=O)c(C#N)s3)c2cc1OC` [GSK319347A], in the experiment with TNIK (compound concentrations: 100 nM and 1000 nM (sheet 'Samples'), CATDS: 7.3332449024222507E-2), the potency estimated from few doses was 2.28 µM.

Turning to `COc1cc[nH]c1/C=C1\C(=O)Nc2ccc(F)c(C#C[C@@H](O)[C@@H](N)[C@@H](C)O)c21` [RO0283120-000], the potency estimated from few doses was 0.774 µM in the experiment with CDK17 (setting [1]); 0.942 µM with MAPK8 (setting [1]); 0.669 µM in the experiment on PHKG2; 0.421 µM in the experiment with RPS6KA4 (setting [1]); 1.23 µM in the experiment on STK16 (setting [1]); 0.68 µM in the experiment with STK3 (setting [1]).

As to `CCn1c(-c2nonc2N)nc2cncc(C(=O)N3CC[C@H](N)C3)c21.Cl` [SB-772077-B], the potency estimated from few doses with BUB1 was 1.79 µM; in the experiment on PRKX (setting [1]) it was 0.177 µM; in the experiment with ROCK2 (setting [1]) it was 0.0116 µM; with RPS6KA4 (setting [1]), 0.0826 µM.

`CC(C)(CO)CNC(=O)c1ccc2c(c1)/C(=N/Nc1ccc(S(N)(=O)=O)cc1)C(=O)N2` [GW301784X]: the potency estimated from few doses in the experiment with CDK17 (setting [1]) was 0.212 µM.

Turning to `Nc1nccc(-c2ccc3c(N)n[nH]c3c2)n1` [GSK1034945A], the potency estimated from few doses in the experiment on PRKX (setting [1]) was 1.04 µM.

Take `NS(=O)(=O)c1ccc(N/N=C2\C(=O)Nc3ccc4ncccc4c32)cc1` [GW305178X]: the potency estimated from few doses with CDK17 (compound concentrations: 100 nM and 1000 nM (sheet 'Samples'), CATDS: 6.1858788217922803E-2) is 0.544 µM; in the experiment on STK3 (compound concentrations: 100 nM and 1000 nM (sheet 'Samples'), CATDS: 4.2852870715448799E-2), 1.58 µM.

For the compound `Cl.Cl.NCC(NC(=O)c1cc(-c2ccnc3[nH]ccc23)cs1)c1ccccc1.NCC(NC(=O)c1cc(-c2ccnc3[nH]ccc23)cs1)c1ccccc1` (stereo not drawn) [GSK1229959A], the potency estimated from few doses was 1.76 µM with CSNK1A1 (CATDS: 1.7292199039589701E-2); 0.0216 µM with PRKX (compound concentrations: 100 nM and 1000 nM (sheet 'Samples'), CATDS: 6.1031439007252199E-2); 0.0062 µM with ROCK2 (compound concentrations: 100 nM and 1000 nM (sheet 'Samples'), CATDS: 0.12516480015121101).

Consider `Cl.Cl.NC[C@H](CC1CCCCC1)NC(=O)c1ccc(-c2ccnc3[nH]ccc23)s1.NC[C@H](CC1CCCCC1)NC(=O)c1ccc(-c2ccnc3[nH]ccc23)s1` [GSK1581428A], for which the potency estimated from few doses in the experiment with PRKX (setting [1]) was 0.0148 µM; in the experiment on ROCK2 (setting [1]), 0.0228 µM.

Take `CCC(CC)(CC)n1cnc2c(N)ncnc21` [SKF-97620]: the potency estimated from few doses in the experiment on CSNK1A1 (CATDS: 2.3982037208091899E-2) was 2.04 µM; in the experiment with ROCK2 (compound concentrations: 100 nM and 1000 nM (sheet 'Samples'), CATDS: 2.44983042375609E-2), 1.89 µM; in the experiment with STK16 (compound concentrations: 100 nM and 1000 nM (sheet 'Samples'), CATDS: 2.4791853580208099E-2), 1.81 µM.

Take `CCn1c(-c2nonc2N)nc2cncc(Br)c21` [SB-738004]: the potency estimated from few doses in the experiment with ROCK2 (setting [1]) was 0.0841 µM.

Regarding `CN[C@H](C#Cc1c(F)ccc2c1/C(=C/c1[nH]ccc1OC)C(=O)N2)CO.Cl` [RO0283049-001], the potency estimated from few doses in the experiment with CDK17 (compound concentrations: 100 nM and 1000 nM (sheet 'Samples'), CATDS: 2.52216381525E-2) is 0.797 µM; in the experiment with MAPK8 (compound concentrations: 100 nM and 1000 nM (sheet 'Samples'), CATDS: 2.3865575859687099E-2), 0.951 µM; in the experiment on PRKAA2, 1.24 µM; in the experiment with RPS6KA4 (compound concentrations: 100 nM and 1000 nM (sheet 'Samples'), CATDS: 3.14855312856318E-2), 0.432 µM; with STK16 (compound concentrations: 100 nM and 1000 nM (sheet 'Samples'), CATDS: 2.2828381206070801E-2) it was 1.11 µM; in the experiment on STK3 (compound concentrations: 100 nM and 1000 nM (sheet 'Samples'), CATDS: 2.5923871339058099E-2) it was 0.733 µM.

As to `CN(C)c1ccc2c(c1)/C(=C/Nc1ccc(S(N)(=O)=O)cc1)C(=O)N2` [GW416469X], the potency estimated from few doses in the experiment with STK3 (compound concentrations: 100 nM and 1000 nM (sheet 'Samples'), CATDS: 7.8286215558842895E-2) is 1.33 µM.

On to `Cc1cc(NC(=O)c2cccc(NC(=O)/C=C/CN(C)C)c2)ccc1Nc1nccc(-c2cccnc2)n1` [JNK-IN-7], for which the potency estimated from few doses is 2.01 µM in the experiment on CSNK1E (setting [1]); 0.0107 µM in the experiment on MAPK8 (compound concentrations: 100 nM and 1000 nM (sheet 'Samples'), CATDS: 0.361738634517147); 0.72 µM in the experiment on RIOK2 (setting [1]).

With `O=C(Nc1n[nH]c2nc(-c3ccccc3O)ccc12)C1CC1` [SB-711880], the values for the potency estimated from few doses in the experiment with PHKG2, in the experiment on STK3 (setting [1]) and with TNIK (setting [1]) were 1.55 µM, 0.483 µM and 1.15 µM, respectively.
